From PubChem BioAssay
Hits are enriched below; roughly 2.1% of the tested compounds scored in any of these assays.
TSG101-PTAP inh: blocks PTAP/TSG101 interaction to inhibit HIV-1 budding; AID 493005; Potency, µM (highest dose often 115 µM), usual class: inhibitors; 340,000 tested, under 10 active; Fluorescence polarization, FITC-PTAP peptide / Tsg101 binding; active = well fitted inhibition curve with a large enough effect in the main read-out, with a control signal flat, not every such curve was filed as active; inconclusive = small, poorly fitted or top-dose-only effect, or effect the other way, or a change in a side signal; inactive = no such curve, though single readings can be large or run the other way
Target sequence (Q99816 whole entry, looked up): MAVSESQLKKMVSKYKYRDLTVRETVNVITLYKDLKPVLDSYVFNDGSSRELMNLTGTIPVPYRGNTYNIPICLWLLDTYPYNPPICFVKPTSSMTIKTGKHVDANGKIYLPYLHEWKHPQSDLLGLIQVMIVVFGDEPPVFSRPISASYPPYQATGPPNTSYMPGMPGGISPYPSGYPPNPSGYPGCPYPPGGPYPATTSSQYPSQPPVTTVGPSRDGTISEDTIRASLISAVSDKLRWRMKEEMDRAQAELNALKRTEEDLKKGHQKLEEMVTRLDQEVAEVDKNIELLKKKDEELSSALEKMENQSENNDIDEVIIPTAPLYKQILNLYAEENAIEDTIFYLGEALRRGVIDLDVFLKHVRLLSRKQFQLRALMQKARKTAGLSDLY
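Tsg101 binding domain (10 uM final) was mixed with compound and a FITC-labeled PTAP peptide (50 nM final) in HEPES pH 7.5 buffer with NaCl, Tween 20, EDTA and TCEP; fluorescence polarization was read after 20 min at r.t.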
aSyn yeast inh: inhibitors of alpha-synuclein toxicity in yeast | 370,000 tested, 0.14% active | Potency, µM (titrated, usually from 46.1 µM), usual class: activators | Yeast expressing alpha-synuclein, growth rescue, BacTiter-Glo, 24 h; note: nearly all actives have a fitted effect of over 65% in size
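Readout is rescue of growth in alpha-synuclein-expressing yeast, so inhibitors of toxicity appear as activators. Growth after 24 hr at 30 deg C in galactose medium is quantified by luminescence.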
Abeta yeast res: restores growth of yeast expressing A-beta42 peptide | yeast expressing A-beta42, growth rescue, OD600, 48 h; response scale: 0% DMSO, 100% iron-clioquinol control | Potency, µM (doses to about 46.1 µM), usual class: activators | 410,000 tested, 0.063% active | AID 1347071; note: nearly all actives have a fitted effect of over 55% in size
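Yeast growth medium received pinned compounds, then yeast cells expressing toxic A-beta were added; plates incubated at 30 C for 48 hr. Growth read as absorbance at 600 nm, normalized to DMSO and equimolar FeCl3 plus clioquinol controls.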
FUS yeast rescue: suppressors of FUS proteinopathy in yeast | AID 1347120 | S. cerevisiae FUS-expressing, growth rescue, OD600, 24 h | 390,000 tested, 0.24% active | Potency, µM (series often up to 76.6 µM), usual class: activators; note: nearly all actives have a fitted effect of over 55% in size
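Restored growth of FUS-toxic S. cerevisiae, read as 600 nm absorbance after 24 h at 30C in galactose medium (starting OD 0.005). Controls CP55940 and DMSO.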
TDP43 rescue: inhibitors of TDP-43 toxicity in yeast | Potency, µM (series often up to 46.1 µM), most hits filed as activators | TDP-43 expressing yeast growth rescue, BacTiter-Glo, 24 h | 410,000 tested, 1.8% active | AID 652104; note: nearly all actives have a fitted effect of over 50% in size
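Readout is BacTiter-Glo luminescence of cell growth, so inhibitors register as activators. TDP-43-expressing yeast at OD600=0.02 in galactose medium, after raffinose pregrowth to mid-log, were incubated with compound for 24 hr at 30 deg C.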
Of the large screens only hits and unclear results are named; the others gave an inactive call; ! = not active in a repeat. Unless noted, calls come from the whole dose curve; as a rule, active = well fitted curve in the direction sought with a large enough effect; inconclusive = small, poorly fitted or top-dose-only effect, or another doubt; inactive = no such curve, though single readings can be large; an effect the other way counts as inactive or inconclusive.

O=[N+]([O-])c1cc(C(F)(F)F)c(Cl)c([N+](=O)[O-])c1Nc1ncc(C(F)(F)F)cc1Cl	none (no result: TSG101-PTAP inh, Abeta yeast res, FUS yeast rescue, TDP43 rescue)
O=C(c1ccc2c(c1)N(Cc1ccc(F)cc1Cl)C(=O)c1ccccc1S2)N1CCC2(CC1)OCCO2	TDP43 rescue 17.8µM (no result: TSG101-PTAP inh, aSyn yeast inh)
CCOC(=O)[C@]12Cc3cc(Cl)ccc3[C@H]1N(C)C(=O)c1cc(OC)ccc12	TDP43 rescue 22.4µM (no result: TSG101-PTAP inh)
CCC(=O)CC(c1ccccc1)c1c(O)c2ccccc2sc1=O (stereo unspecified)	TDP43 rescue 25.1µM
COc1ccc(Nc2c(-c3cc(Br)ccc3O)nc3ncccn23)cc1OC	TDP43 rescue inconclusive (no result: TSG101-PTAP inh, aSyn yeast inh)
Nc1c(C(=O)NCC2CCCO2)c2nc3ccccc3nc2n1Cc1ccco1 (stereo unspecified)	none
O=C(c1ccco1)c1cn(Cc2ccc(Cl)cc2)c2ccccc12	Abeta yeast res inconclusive, TDP43 rescue 12.6µM
CCC(=NCc1ccco1)c1c(O)n(C2CCCCC2)c(=O)[nH]c1=O	none
C[C@]12CC[C@H](O)C[C@@H]1CC[C@@H]1[C@@H]2CC[C@]2(C)C(=O)CC[C@@H]12	aSyn yeast inh inconclusive, TDP43 rescue 14.1µM
Cc1ccc(NC(=O)Nc2ccc3nc(N4CCN(C)CC4)cc(C)c3c2)cc1F	TDP43 rescue inconclusive (no result: TSG101-PTAP inh, aSyn yeast inh)
CCC(=Nc1ccc(OC)cc1OC)c1c(O)n(C2CCCCC2)c(=O)[nH]c1=O	FUS yeast rescue inconclusive, TDP43 rescue 15.8µM
CCOC(=O)[C@]12Cc3cc(OC)ccc3[C@H]1N(C)C(=O)c1cc(OC)ccc12	TDP43 rescue inconclusive (no result: TSG101-PTAP inh)
CC(=O)N1CCN(c2ccc(OC[C@H]3CO[C@](Cn4ccnc4)(c4ccc(Cl)cc4Cl)O3)cc2)CC1	aSyn yeast inh 5.17µM!, TDP43 rescue inconclusive
COc1cc([C@@H]2c3cc4c(cc3[C@@H](O)[C@H]3COC(=O)[C@H]23)OCO4)cc(OC)c1O	none (no result: TSG101-PTAP inh, Abeta yeast res, FUS yeast rescue, TDP43 rescue)
Nc1c(C(=O)NC2CCCC2)c2nc3ccccc3nc2n1CC1CCCO1 (stereo unspecified)	FUS yeast rescue inconclusive, TDP43 rescue 12.6µM
O=S(=O)(Nc1ccc(-c2nc3ccccc3o2)cc1)c1ccccc1	TDP43 rescue 14.1µM
C[C@]12CCC3[C@@H](CC[C@@H]4C[C@H](O)CC[C@]34C)[C@@H]1CCC2=O (stereo partly specified)	TDP43 rescue inconclusive
Cc1cc2oc(=O)cc(-c3ccccc3)c2c(C)c1-c1ccc(CO)cc1	TDP43 rescue 35.5µM
COc1cc([C@@H]2c3cc4c(cc3C[C@H]3COC(=O)[C@@H]32)OCO4)cc(OC)c1O	none (no result: TSG101-PTAP inh, Abeta yeast res, FUS yeast rescue, TDP43 rescue)
CC12CCC3C(CCC4CC(=O)C(C(O)C(F)(F)F)CC43C)C1CCC2O (stereo unspecified)	TDP43 rescue 14.1µM
C[C@@H]1O[C@@H](O[C@@H]2C=C3CC[C@@H]4[C@@H](CC[C@]5(C)[C@H](c6ccc(=O)oc6)CC[C@@]45O)[C@@]3(C)CC2)[C@H](O)[C@H](O)[C@H]1O	none (no result: TSG101-PTAP inh, Abeta yeast res, FUS yeast rescue, TDP43 rescue)
CCCCN1C(=O)NC(=O)C2(Cc3c(nc4ccccn4c3=O)N3CCc4ccccc4C32)C1=O (stereo unspecified)	TDP43 rescue inconclusive
CC/C(CC(c1ccccc1)c1c(O)c2ccccc2oc1=O)=N\NC(N)=S (stereo unspecified)	TDP43 rescue inconclusive
Cc1ccc(C)c(N2CCN(c3nc4ccc(Cl)cc4n4cnnc34)CC2)c1	TDP43 rescue inconclusive (no result: TSG101-PTAP inh, aSyn yeast inh)
C[C@]12C=CC(=O)C=C1CC[C@@H]1[C@@H]2CC[C@]2(C)C(=O)CC[C@@H]12	none
C[C@]12CCC(=O)C(O)=C1CC[C@@H]1[C@@H]2CC[C@]2(C)C(=O)CC[C@@H]12	TDP43 rescue 12.6µM
CC(=O)N1CCN(c2ccc(OC[C@@H]3CO[C@@](Cn4ccnc4)(c4ccc(Cl)cc4Cl)O3)cc2)CC1	aSyn yeast inh 3.16µM (no result: TSG101-PTAP inh, Abeta yeast res, FUS yeast rescue, TDP43 rescue)
COc1ccc(-c2ccc3c(c2)CN(C(=O)C(C)(C)C)Cc2cnnn2-3)cc1	TDP43 rescue 17.8µM (no result: TSG101-PTAP inh)
CCCCN1C(=O)NC(=O)C2(Cc3c(nc4c(C)cccn4c3=O)N3CCc4ccccc4C32)C1=O (stereo unspecified)	FUS yeast rescue inconclusive, TDP43 rescue 35.5µM
